Laboratory results: PubChem BioAssay (Tox21)
Where “and” joins values, the source holds several entries; their conditions need not be identical. Equal entries are not always repeated. Results filed as inconclusive are left out. Entries that show only a call come without a potency. Calls of active or inactive are those of the source. Unless noted, calls follow the shape of the dose curve; as a rule, active = well fitted cell-killing curve with a large enough effect in the repeat runs; inconclusive = weak or mixed curves, or effect the other way; inactive = no such curve, though single readings can be large or run the other way.

Biological target: Vitamin D3 receptor (Homo sapiens) (UniProt P11473)
Sequence (P11473 whole entry, looked up): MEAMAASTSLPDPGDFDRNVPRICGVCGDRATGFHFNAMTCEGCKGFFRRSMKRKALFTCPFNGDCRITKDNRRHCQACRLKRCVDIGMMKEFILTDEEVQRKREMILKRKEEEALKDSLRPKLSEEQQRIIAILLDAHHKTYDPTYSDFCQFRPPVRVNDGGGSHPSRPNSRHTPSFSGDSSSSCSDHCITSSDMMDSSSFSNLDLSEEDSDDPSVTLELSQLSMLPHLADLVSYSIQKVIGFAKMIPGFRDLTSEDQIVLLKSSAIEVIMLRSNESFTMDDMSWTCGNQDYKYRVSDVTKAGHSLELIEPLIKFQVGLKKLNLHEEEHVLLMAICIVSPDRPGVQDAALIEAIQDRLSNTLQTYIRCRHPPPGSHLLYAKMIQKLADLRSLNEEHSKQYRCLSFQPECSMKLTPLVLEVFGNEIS
Assay: qHTS assay to identify small molecule agonists of the vitamin D receptor (VDR) signaling pathway (AID 743222; calls by dose curve)
Details: HEK293T VDR-UAS-bla, beta-lactamase FRET ratio, 16 h; series mostly up to 63.5 µM
Summary of the method: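 VDR-bla cells were plated 4 h at 37C/5% CO2, then exposed to compounds in DMSO for 16 h. After LiveBLAzer B/G FRET substrate addition and 2 h at room temperature, beta-lactamase reporter fluorescence was read.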
In the case of `CCN1CCN(c2cc(-c3ccc(F)cc3)c3c(n2)CCCCCC3)CC1`, the Potency is reported as “inactive”. With `CCCC(CC)CCCCCCCN` (stereo unspecified) the Potency was “inactive”. With `CNC(=O)c1cc(Oc2ccc(NC(=O)Nc3ccc(Cl)c(C(F)(F)F)c3)cc2)ccn1` the Potency was “inactive”. For `CCCCCCCC/C=C\CCCCCCCC(=O)NCc1ccc(O)c(OC)c1`, the Potency was “inactive”. With `CCCCCCOc1cc(C)c(O)c(C)c1C` the Potency was “inactive”. For `CC(C)N=C(N)/N=C(\N)Nc1ccc(Cl)cc1`, the Potency was “inactive”. With `C1CC(COCC2CO2)CCC1COCC1CO1` (stereo unspecified) the Potency was “inactive”. For `COC(=O)[C@]1(C)CCC[C@@]2(C)[C@H]1CC=C1C=C(C(C)C)CC[C@@H]12`, the Potency was “inactive”. For `CCCCCCCCCC(=O)N(C)C`, the Potency was “inactive”. For `c1cc2c3c(c1)ccc1cccc(c13)C2`, the Potency was “inactive”. With `C=C(C)C(=O)OCCC[Si](Cl)(Cl)Cl` the Potency was “inactive”. For `ClC/C=C\CCl`, the Potency was “inactive”. In the case of `CCCCCCCOC(=O)c1ccc(O)cc1`, the Potency is reported as “inactive”. With `CCC(C)(C)c1cc(O)c(C(C)(C)CC)cc1O` the Potency was “inactive”. With `O=C(c1ccccc1)c1cc(Cl)ccc1O` the Potency was “inactive”. In the case of `Nc1ncnc2c1ncn2[C@@H]1O[C@H](COP(=O)(O)O)[C@@H](O)[C@H]1O`, the Potency is reported as “inactive”. For `CCOC(=O)[C@@](C)(N)Cc1ccc(O)c(O)c1`, the Potency was “inactive”. With `O=C(O)CCCCCCC(=O)O` the Potency was “inactive”.

Biological target: Vitamin D3 receptor (Homo sapiens) (UniProt P11473)
Assay: qHTS assay to identify small molecule antagonists of the vitamin D receptor (VDR) signaling pathway (AID 743223; active = well fitted inhibition curve with a large enough effect in the signal ratio in the repeat runs, not every such curve was filed as active; the % refers to the signal ratio; also: potency is read from the fitted curve at half-maximal effect)
Details: VDR-UAS-bla HEK293T, beta-lactamase FRET ratio, 16 h; series mostly up to 61 µM
Summary of the method: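 After VDR-bla cells are plated and left 4 h at 37C, DMSO-dissolved compounds and 3 nM (final) calcitriol agonist are added. Incubation continues 16 h at 37C; FRET beta-lactamase substrate then develops 2 h at room temperature.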
In the case of `O=C1C=CC(=O)N1c1ccccc1`, the Potency is reported as 12.3 µM (active). For `CCN1CCN(c2cc(-c3ccc(F)cc3)c3c(n2)CCCCCC3)CC1`, the Potency was “inactive”. In the case of `CCCC(CC)CCCCCCCN` (stereo unspecified), the Potency is reported as “inactive”. In the case of `CCCCCCOc1cc(C)c(O)c(C)c1C`, the Potency is reported as “inactive”. In the case of `CCCCCCCCCC(=O)N(C)C`, the Potency is reported as “inactive”. For `Cc1occc1SSc1ccoc1C`, the Potency was “inactive”. For `O=C(O)Cc1ccc(OCCNC[C@H](O)c2ccccc2)cc1`, the Potency was “inactive”. In the case of `CCOC(=O)[C@@](C)(N)Cc1ccc(O)c(O)c1`, the Potency is reported as “inactive”.

System: not listed separately
Assay: qHTS assay to identify small molecule agonists of the vitamin D receptor (VDR) signaling pathway - cell viability counter screen (AID 743224); also: nearly all actives have a fitted effect of over 50% in size; also: potency is read from the fitted curve at half-maximal effect
Details: VDR-bla HEK293T viability, CellTiter-Glo luminescence, 16 h; series mostly up to 62.6 µM
Summary of the method: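 VDR-bla cells were preincubated 4 h at 37C/5% CO2, then exposed to compounds for 16 h. After the 2 h room-temperature bla FRET read, CellTiter-Glo was added to the same wells and luminescence read after 30 min.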
With `O=C1C=CC(=O)N1c1ccccc1` the Potency was 11 µM (active). With `CCN1CCN(c2cc(-c3ccc(F)cc3)c3c(n2)CCCCCC3)CC1` the Potency was “inactive”. For `Cc1ccc2ccc3cccc4ccc1c2c34`, the Potency was “inactive”. With `CCCC(CC)CCCCCCCN` (stereo unspecified) the Potency was “inactive”. For `CCOC(=O)COc1ccc(C)cc1`, the Potency was “inactive”. With `CCCCCCCCCCCCCCCC` the Potency was “inactive”. In the case of `CNC(=O)c1cc(Oc2ccc(NC(=O)Nc3ccc(Cl)c(C(F)(F)F)c3)cc2)ccn1`, the Potency is reported as 23.7 µM (active). In the case of `CCCCCCCC/C=C\CCCCCCCC(=O)NCc1ccc(O)c(OC)c1`, the Potency is reported as 33.5 µM (active). For `CCCCCCOc1cc(C)c(O)c(C)c1C`, the Potency was 39.4 µM (active). With `Cc1cc(Nc2ccc(O)cc2)ccc1N` the Potency was “inactive”. For `CC(C)N=C(N)/N=C(\N)Nc1ccc(Cl)cc1`, the Potency was “inactive”. In the case of `Cc1cc2c(C(C)C)c(O)c(O)c(C=O)c2c(O)c1-c1c(C)cc2c(C(C)C)c(O)c(O)c(C=O)c2c1O`, the Potency is reported as 11.9 µM (active). In the case of `CCCN(CCc1cccs1)[C@H]1CCc2c(O)cccc2C1`, the Potency is reported as “inactive”. In the case of `C1CC(COCC2CO2)CCC1COCC1CO1` (stereo unspecified), the Potency is reported as “inactive”. For `COC(=O)[C@]1(C)CCC[C@@]2(C)[C@H]1CC=C1C=C(C(C)C)CC[C@@H]12`, the Potency was “inactive”. In the case of `CCCCCCCCCCCCOC(=O)c1cc(O)c(O)c(O)c1`, the Potency is reported as 27.4 µM (active) and 21.9 µM (active). For `C/C=C/C(=O)Oc1c(CCCCCC(C)C)cc([N+](=O)[O-])cc1[N+](=O)[O-]`, the Potency was 13.8 µM (active). In the case of `[O]=[Zr]`, the Potency is reported as “inactive”. For `C=C[C@](C)(O)CC[C@@H]1[C@@]2(C)CCCC(C)(C)[C@@H]2CC[C@@]1(C)O`, the Potency was 43.6 µM (active). For `CCCCCCCCCC(=O)N(C)C`, the Potency was “inactive”. In the case of `CCN(CC)c1ccc(N)cc1`, the Potency is reported as 20 µM (active). For `c1cc2c3c(c1)ccc1cccc(c13)C2`, the Potency was 56.1 µM (active). With `C=C(C)C(=O)OCCC[Si](Cl)(Cl)Cl` the Potency was “inactive”. For `ClC/C=C\CCl`, the Potency was “inactive”. In the case of `O=C(c1ccccc1)c1cc(Cl)ccc1O`, the Potency is reported as “inactive”. For `CCN=c1cc2oc3cc(NCC)c(C)cc3c(-c3ccccc3C(=O)OCC)c-2cc1C`, the Potency was 27.4 µM (active) and 24.5 µM (active). In the case of `Nc1ncnc2c1ncn2[C@@H]1O[C@H](COP(=O)(O)O)[C@@H](O)[C@H]1O`, the Potency is reported as 10.6 µM (active). In the case of `CCOC(=O)[C@@](C)(N)Cc1ccc(O)c(O)c1`, the Potency is reported as “inactive”. In the case of `CN(Cc1cc(Br)cc(Br)c1N)C1CCCCC1`, the Potency is reported as 26.6 µM (active). For `O=C(O)CCCCCCC(=O)O`, the Potency was “inactive”.

System: not listed separately
Assay: qHTS assay to identify small molecule antagonists of the vitamin D receptor (VDR) signaling pathway - cell viability counter screen (AID 743225); also: nearly all actives have a fitted effect of over 50% in size; also: potency is read from the fitted curve at half-maximal effect
Details: VDR-bla HEK293T viability, CellTiter-Glo luminescence, 16 h; series mostly up to 61 µM
Summary of the method: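 Cytotoxicity toward the VDR-bla HEK 293T line was scored by ATP-based CellTiter-Glo luminescence, read in the wells already used for the beta-lactamase readout after 16 h compound treatment under 3 nM 1-alpha,25-dihydroxyvitamin D3 stimulation.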
In the case of `O=C1C=CC(=O)N1c1ccccc1`, the Potency is reported as 15.5 µM (active). For `CCN1CCN(c2cc(-c3ccc(F)cc3)c3c(n2)CCCCCC3)CC1`, the Potency was “inactive”. With `CCCC(CC)CCCCCCCN` (stereo unspecified) the Potency was “inactive”. In the case of `CCOC(=O)COc1ccc(C)cc1`, the Potency is reported as “inactive”. For `CCCCCCCCCCCCCCCC`, the Potency was “inactive”. In the case of `CNC(=O)c1cc(Oc2ccc(NC(=O)Nc3ccc(Cl)c(C(F)(F)F)c3)cc2)ccn1`, the Potency is reported as 12 µM (active). In the case of `CCCCCCCC/C=C\CCCCCCCC(=O)NCc1ccc(O)c(OC)c1`, the Potency is reported as 21.3 µM (active). For `CCCCCCOc1cc(C)c(O)c(C)c1C`, the Potency was 35.1 µM (active). In the case of `Cc1cc(Nc2ccc(O)cc2)ccc1N`, the Potency is reported as “inactive”. In the case of `CC(C)N=C(N)/N=C(\N)Nc1ccc(Cl)cc1`, the Potency is reported as “inactive”. For `Cc1cc2c(C(C)C)c(O)c(O)c(C=O)c2c(O)c1-c1c(C)cc2c(C(C)C)c(O)c(O)c(C=O)c2c1O`, the Potency was 9.52 µM (active). In the case of `CCCN(CCc1cccs1)[C@H]1CCc2c(O)cccc2C1`, the Potency is reported as “inactive”. In the case of `COC(=O)[C@]1(C)CCC[C@@]2(C)[C@H]1CC=C1C=C(C(C)C)CC[C@@H]12`, the Potency is reported as “inactive”. With `CCCCCCCCCCCCOC(=O)c1cc(O)c(O)c(O)c1` the Potency was 43.5 µM (active) and 24.5 µM (active). With `[O]=[Zr]` the Potency was “inactive”. With `C=C[C@](C)(O)CC[C@@H]1[C@@]2(C)CCCC(C)(C)[C@@H]2CC[C@@]1(C)O` the Potency was 43.6 µM (active). In the case of `CCCCCCCCCC(=O)N(C)C`, the Potency is reported as “inactive”. In the case of `Cc1occc1SSc1ccoc1C`, the Potency is reported as “inactive”. With `CCN(CC)c1ccc(N)cc1` the Potency was “inactive”. With `C=C(C)C(=O)OCCC[Si](Cl)(Cl)Cl` the Potency was “inactive”. In the case of `ClC/C=C\CCl`, the Potency is reported as “inactive”. For `CCCCCCCOC(=O)c1ccc(O)cc1`, the Potency was 38.9 µM (active). With `O=C(O)Cc1ccc(OCCNC[C@H](O)c2ccccc2)cc1` the Potency was “inactive”. For `CCC(C)(C)c1cc(O)c(C(C)(C)CC)cc1O`, the Potency was “inactive”. With `O=C(c1ccccc1)c1cc(Cl)ccc1O` the Potency was “inactive”. With `CCN=c1cc2oc3cc(NCC)c(C)cc3c(-c3ccccc3C(=O)OCC)c-2cc1C` the Potency was 48.8 µM (active) and 24.5 µM (active). In the case of `Nc1ncnc2c1ncn2[C@@H]1O[C@H](COP(=O)(O)O)[C@@H](O)[C@H]1O`, the Potency is reported as 10.7 µM (active). For `CCOC(=O)[C@@](C)(N)Cc1ccc(O)c(O)c1`, the Potency was “inactive”. For `CN(Cc1cc(Br)cc(Br)c1N)C1CCCCC1`, the Potency was “inactive”. With `O=C(O)CCCCCCC(=O)O` the Potency was “inactive”.
